In PubChem BioAssay (NCI) one finds growth data, which are given here for 10 compounds.

Common to all, as to assay: NCI-60 one-dose screen, 48 h (100 = growth as untreated, 0 = no growth, -100 = all killed)
One experiment concerns HOP-92 NSCLC. To be noted: 10 µM unless noted.
The subject of another experiment is COLO 205 colon. To be noted: 10 µM.
A further experiment deals with MALME-3M melanoma. To be noted: 10 µM unless noted.
A further experiment has as its system RXF 393 renal. To be noted: 10 µM unless noted.
The next experiment has as its system U251 CNS. To be noted: 10 µM unless noted.
Another experiment has as its system LOX IMVI melanoma. To be noted: 10 µM unless noted.
The next experiment relates to TK-10 renal. To be noted: 10 µM unless noted.
In another experiment the test system is SR leukemia. To be noted: 10 µM.
Another experiment has as its system RPMI-8226 leukemia. To be noted: 10 µM unless noted.
The next experiment has as its system SK-OV-3 ovarian. To be noted: 10 µM unless noted.
The subject of the next experiment is BT-549 breast. To be noted: 10 µM.
In another experiment the test system is SW-620 colon. To be noted: 10 µM unless noted.
The test system of the next experiment is HCT-116 colon. To be noted: 10 µM unless noted.
For a further experiment, the system named is NCI-H522 lung. To be noted: 10 µM unless noted.
The next experiment has as its system M14 melanoma. To be noted: 10 µM unless noted.
The subject of a further experiment is EKVX NSCLC. To be noted: 10 µM unless noted.
A further experiment relates to CAKI-1 renal. To be noted: 10 µM unless noted.
Another experiment concerns CCRF-CEM leukemia. To be noted: 10 µM unless noted.
In a further experiment the test system is MOLT-4 leukemia. To be noted: 10 µM.

Compounds without any hit were thinned out: in the full panel of roughly 83,000, 20% have a hit.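 For each line, cells grew in 96-well plates with the test compound present at a single concentration for 48 hours.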 A number with no mark means an inactive call. The source made the active and inactive calls. Rule for the calls: active = growth percent below 10; inactive = the rest.

With `Cc1cc([N+](=O)[O-])c(Cl)cc1NS(=O)(=O)c1ccccc1`, the growth with HOP-92 NSCLC was -3.58% (active); in the experiment on COLO 205 colon, 91.9%; with MALME-3M melanoma, 37.9%; in the experiment with RXF 393 renal, 91.9%; with U251 CNS, 80.9%; in the experiment on LOX IMVI melanoma it was 81.2%. Further, the growth was 110% with TK-10 renal; 64.3% in the experiment with SR leukemia; 37.3% in the experiment with RPMI-8226 leukemia; 96% with SK-OV-3 ovarian; 62.5% in the experiment on BT-549 breast; 93.9% in the experiment on SW-620 colon. The growth in the experiment with HCT-116 colon is 87.3%.

As for `O=C(NCCNC(=O)c1ccc([As](O)O)cc1)c1ccc([As](O)O)cc1`, the growth was 103% with NCI-H522 lung; 100% in the experiment on COLO 205 colon; 108% in the experiment with MALME-3M melanoma; 105% in the experiment on RXF 393 renal; 99.1% in the experiment with M14 melanoma; 103% in the experiment with U251 CNS. For the same compound, the growth was 90.3% in the experiment with LOX IMVI melanoma; 103% in the experiment with EKVX NSCLC; 111% in the experiment with TK-10 renal; 98.3% in the experiment on CAKI-1 renal; 105% with CCRF-CEM leukemia; 109% with MOLT-4 leukemia. For the same compound, the growth in the experiment with SR leukemia is 101%; in the experiment on RPMI-8226 leukemia it was 114%; in the experiment on SK-OV-3 ovarian, 104%; in the experiment with BT-549 breast, 111%; in the experiment on SW-620 colon, 94.7%.

`CC(C)(C)N(Cc1ccccc1)N=O`: the growth with NCI-H522 lung was 90.3%; in the experiment on COLO 205 colon, 108%; with MALME-3M melanoma, 107%; in the experiment on RXF 393 renal it was 93.1%; with M14 melanoma it was 103%; in the experiment on U251 CNS, 99.3%. In addition, the growth in the experiment with LOX IMVI melanoma was 93.7%; in the experiment on CCRF-CEM leukemia, 98.4%; in the experiment on MOLT-4 leukemia it was 104%; in the experiment on RPMI-8226 leukemia, 99.2%; in the experiment on SK-OV-3 ovarian, 96.2%; in the experiment on SW-620 colon it was 101%.

`CC(C)Nc1ccc(Nc2ccccc2)cc1`: the growth with NCI-H522 lung is 40.8%; in the experiment with COLO 205 colon it was 43.6%; in the experiment on MALME-3M melanoma, 43%; in the experiment with RXF 393 renal it was 55.5%; in the experiment with M14 melanoma, 47.7%; with U251 CNS, 12.5%. Moreover, the growth in the experiment with LOX IMVI melanoma was 14.5%; in the experiment on TK-10 renal it was 45.2%; in the experiment with CAKI-1 renal, 41.6%; with CCRF-CEM leukemia, 38.3%; in the experiment on MOLT-4 leukemia, 43.6%; in the experiment on SR leukemia, 51.2%. Further, the growth in the experiment with RPMI-8226 leukemia is 11.5%; in the experiment on SK-OV-3 ovarian it was 27.7%; in the experiment with BT-549 breast, 22.8%; in the experiment on SW-620 colon, 33.8%; in the experiment with HCT-116 colon it was 9.97% (active).

Consider `CCC(/C=C(C)/C=C/C(=O)c1c(O)c(-c2ccc(O)cc2)c[nH]c1=O)CO` (stereo unspecified), for which the growth in the experiment on HOP-92 NSCLC was 26.2%; in the experiment on COLO 205 colon it was 124%; with RXF 393 renal it was 104%; in the experiment on M14 melanoma, 104%; with U251 CNS, 67.6%; in the experiment on LOX IMVI melanoma it was 87.2%. In addition, the growth in the experiment with EKVX NSCLC was 89.2%; in the experiment on TK-10 renal, 130%; in the experiment with CAKI-1 renal it was 81.8%; with CCRF-CEM leukemia it was 7.28% (active); in the experiment on MOLT-4 leukemia, 31.5%; with SR leukemia it was 19.9%. Further, the growth in the experiment with BT-549 breast was 78.8%; in the experiment on SW-620 colon, 100%; in the experiment on HCT-116 colon, 80.1%.

With `CCC(C)/C=C(C)/C=C/C(=O)c1c(O)c(-c2ccc(O)cc2)c[nH]c1=O` (stereo unspecified), the growth in the experiment on NCI-H522 lung was 34.1%; with COLO 205 colon, 105%; with MALME-3M melanoma it was 75%; in the experiment with RXF 393 renal it was 52.3%; in the experiment on M14 melanoma it was 79.1%; with U251 CNS it was 40.9%. Moreover, the growth in the experiment with LOX IMVI melanoma is 40.2%; in the experiment with EKVX NSCLC, 58%; with TK-10 renal, 27.3%; in the experiment on CAKI-1 renal, -16.5% (active); in the experiment with CCRF-CEM leukemia, 16.2%; with MOLT-4 leukemia, 29.4%. Moreover, the growth in the experiment with SR leukemia was 13%; with RPMI-8226 leukemia it was 41.6%; in the experiment with SK-OV-3 ovarian, 74.3%; in the experiment on SW-620 colon, 39.6%; in the experiment with HCT-116 colon it was 39%.

`CC1(C)N=C(N)N=C(N)N1c1ccc(CCCCc2ccc(Cl)cc2S(=O)(=O)F)c(Cl)c1`: the growth was 3.95% (active) with NCI-H522 lung; 15.9% in the experiment on COLO 205 colon; 39.3% with MALME-3M melanoma; 29.6% in the experiment with RXF 393 renal; 18% in the experiment on M14 melanoma; 15.3% with U251 CNS. Moreover, the growth was 13.3% with LOX IMVI melanoma; 30.3% with TK-10 renal; 13.1% in the experiment with CCRF-CEM leukemia; 28.7% with MOLT-4 leukemia; 17.8% with RPMI-8226 leukemia; 44.2% with SK-OV-3 ovarian. For the same compound, the growth was 37% with BT-549 breast and 14.9% in the experiment with HCT-116 colon.

As for `CCC1CN1P(=O)(OCCOC)N1CC1CC` (stereo unspecified), the growth is 98.4% with HOP-92 NSCLC; 119% in the experiment with COLO 205 colon; 110% in the experiment on MALME-3M melanoma; 110% in the experiment on RXF 393 renal; 109% with M14 melanoma; 102% in the experiment on U251 CNS. Further, the growth in the experiment on LOX IMVI melanoma was 105%; in the experiment on TK-10 renal, 123%; in the experiment on MOLT-4 leukemia, 108%; in the experiment on SR leukemia, 93.8%; in the experiment on RPMI-8226 leukemia, 105%; with SW-620 colon it was 106%. Besides, the growth in the experiment on HCT-116 colon was 104%.

As to `O=C(CI)Nc1ccc(Br)cc1`, the growth in the experiment on NCI-H522 lung was -85% (active); in the experiment with COLO 205 colon, -78.2% (active); in the experiment with MALME-3M melanoma it was -65% (active); in the experiment on RXF 393 renal it was 26.5%; in the experiment with M14 melanoma, 14.1%; in the experiment on U251 CNS, -18.8% (active). Further, the growth in the experiment on LOX IMVI melanoma is -78.6% (active); in the experiment on EKVX NSCLC, 102%; in the experiment with TK-10 renal, -81.4% (active); in the experiment with CAKI-1 renal it was -67.5% (active); in the experiment on CCRF-CEM leukemia, -31.7% (active); with MOLT-4 leukemia it was -28.4% (active). Further, the growth was -53% (active) in the experiment with SR leukemia; 36.6% in the experiment with RPMI-8226 leukemia; 101% in the experiment on SK-OV-3 ovarian; -86.7% (active) in the experiment on SW-620 colon; -69.9% (active) with HCT-116 colon.

Consider `O=CN1N=C(c2ccc3c(c2)OCO3)CC1c1sc(N(CCCl)CCCl)nc1Cl` (stereo unspecified), for which the growth in the experiment with NCI-H522 lung was 74.7%; in the experiment with COLO 205 colon, 104%; in the experiment on MALME-3M melanoma, 106%; with RXF 393 renal, 109%; in the experiment on M14 melanoma it was 102%; with U251 CNS, 98.6%. Besides, the growth was 100% in the experiment on LOX IMVI melanoma; 97.9% with EKVX NSCLC; 95.3% in the experiment on TK-10 renal; 82.1% in the experiment with CAKI-1 renal; 92.1% with CCRF-CEM leukemia; 87.6% in the experiment with SR leukemia. For the same compound, the growth in the experiment with SK-OV-3 ovarian is 90%; with BT-549 breast, 94.7%; with SW-620 colon it was 92.9%; with HCT-116 colon it was 83.8%.
